# Assay results taken from PubChem BioAssay (NCATS).
# “And” between values parts separate entries of the source, which are not always exact repeats. Identical values can stand only once. Results filed as inconclusive are left out. Entries that show only a call come without a potency. The source made the active and inactive calls. Unless noted, the call rests on the fitted dose curve; in most records, active means well fitted curve in the direction sought with a large enough effect; inconclusive means small, poorly fitted or top-dose-only effect, or another doubt; inactive means no such curve, though single readings can be large; an effect the other way counts as inactive or inconclusive.
# Assays:
# [1] = target: T1, Hexokinase-4 (Homo sapiens) + Glucokinase regulatory protein (Homo sapiens) (UniProt P35557+Q14397); experiment: qHTS assay for inhibitors of recombinant human GCK-GKRP interaction: Diaphorase-coupled assay (AID 743205)
# In short: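 25 mM Hepes pH 7.6, 5 mM glucose, 0.4 mM ATP, 4 U/ml G6PDH; 10 nM each GST-GCK/FLAG-GKRP. Kinetic fluorescence read, 1/min × 30 min. Normalized: DMSO ± enzyme = max/min.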
# [2] = target: T1, Hexokinase-4 (Homo sapiens) + Glucokinase regulatory protein (Homo sapiens); experiment: qHTS assay for inhibitors of recombinant human GCK-GKRP interaction: ADP-Glo assay (AID 743206); further: potency means the concentration at half of the fitted maximal effect
# In short: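 GST-GCK and FLAG-GKRP (15 nM each in the dispensed mix, with 2 uM S6P) react with 0.4 mM ATP and 5 mM glucose (final) in Hepes pH 7.6 for 60 min at room temperature. ADP is measured by ADP-Glo luminescence.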
# [3] = target: T1, Hexokinase-4 (Homo sapiens) + Glucokinase regulatory protein (Homo sapiens); experiment: qHTS assay for inhibitors of recombinant human GCK-GKRP interaction: HTRF assay (AID 743207)
# In short: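 5 nM GST-GCK + 5 nM FLAG-GKRP + 2 uM S6P, pH 7.1 buffer (25 mM Hepes, 2 mM MgCl2, 25 mM KCl, 1 mM DTT, Tween/BSA); pin-transferred cpd; anti-FLAG XL665/anti-GST K; 60 min RT; HTRF.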
# [4] = qHTS Assay for Identifying Gametocytocidal Compounds (AID 743244); further: potency means the concentration at half of the fitted maximal effect;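 on max response: actives lower the fluorescent signal which means gametocytes are killed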; conditions: P. falciparum 3D7 stage III-V gametocytes, alamarBlue, 72 h; max response: stronger effect = lower value
# In short: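 Viability read-out was resazurin reduction (alamarBlue, 24 h) measured at Ex 525/Em 598 nm. Beforehand, late-stage (III-V) 3D7 P. falciparum gametocytes at 20,000 cells/well were incubated with compound 72 h at 37C under 5% CO2.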
# [5] = qHTS assay for measurement of the activity of small molecule inhibitors on Zika virus induced Caspase-3 activity in human iPSC derived neural progenitor cells (hNPCs) (AID 1224857); further: nearly all actives have a fitted effect of over 65% in size; further: potency means the concentration at half of the fitted maximal effect
# In short: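 Percent inhibition of virus-induced caspase-3/7 luminescence (Caspase-Glo), scaled between uninfected cells and Zika-infected cells. hNPCs received compound 1 hr before ZIKV at 2 FFU/cell, with 6 hours infection at 37 C.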
# [6] = qHTS assay to identify small molecule inhibitors of chordoma cells - UCH-1 (AID 1259355); further: nearly all actives have a fitted effect of over 55% in size; further: potency means the concentration at half of the fitted maximal effect
# In short: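 Cells (800/well) were seeded and left overnight at 37 C, 5% CO2, then treated with drugs at 15 concentrations plus a combination mix of auranofin, camptothecin, doxorubicin, rubitecan and topotecan. Viability after 48hr was read by CellTiter-Glo luminescence.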
# [7] = qHTS assay to identify small molecule inhibitors of chordoma cells - UCH-2 (AID 1259356); further: potency means the concentration at half of the fitted maximal effect
# [8] = qHTS assay for measurement of the activity of small molecule inhibitors on Zika virus induced Caspase-3 activity in human astrocytoma cells (AID 1224859)
# In short: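 Luminescent caspase-3/7 read-out (30 min reagent, room temperature) in human SNB-19 cells infected 6 h with ZIKV (2 FFU/cell) after 1 h compound pre-incubation; Data were normalised to uninfected and infected wells.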
# [9] = qHTS profiling for inhibitors of Plasmodium falciparum (3D7) proliferation (AID 743322; call rule not given here;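 further: infected erythrocytes exposed to compound for 72 h before lysis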); conditions: P. falciparum 3D7 proliferation; at 28.7 µM (top of the series) unless noted
# In short: (§1)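 Erythrocytes infected with P. falciparum (0.3% parasitemia, 2.5% hematocrit) incubated with compounds 72 h at 37 C, 5% CO2. Lysis with saponin/Triton buffer containing SYBR Green I, overnight at room temperature in the dark; DNA fluorescence (485/535 nm) normalised to 0.29 uM artemisinin and DMSO.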
# [10] = qHTS profiling for inhibitors of Plasmodium falciparum (DD2) proliferation (AID 743323; call rule not given here); conditions: lower = more inhibition; at 28.7 µM (top of the series) unless noted
# In short: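 SYBR Green fluorescence (ex 485, em 535 nm) of lysed cultures gives parasite DNA content; wells normalized to artemisinin (0.29 uM) and DMSO controls. Infected red cells: 0.3% parasitemia, 2.5% hematocrit, 72 h, 37 C.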
# [11] = Identifying Small Molecule Inhibitors of Pancreatic Cancer Stem Cells (SN12C, Adherent) (AID 1259358);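 further: cell survival measured after 48 h of compound exposure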
# In short: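 Monolayer and spheroid cultures are compared. Spheroids form over 14 days in stem cell medium on hydrogel-coated low-attachment plates, then are exposed to compound for 48 h before CellTiter-Glo luminescence.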
# [12] = Identifying Small Molecule Inhibitors of Pancreatic Cancer Stem Cells (SN12C, Spheroid) (AID 1259360)
# In short: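 Cytotoxicity read by CellTiter-Glo luminescence after 48 h compound exposure at 37C; percent activity scaled between DMSO-treated cells and cell-free wells. Spheroid formats used cells pre-formed 14 days in stem cell media on hydrogel.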
# [13] = qHTS assay for cell viability of HEK293 cells (AID 743288); conditions: ATP luminescence (CellTiter-Glo), 18 h; max response: stronger effect = lower value; further: nearly all actives have a fitted effect of over 50% in size
# In short: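 HEK293 parental, 2,000 cells/well; ≥5 h pre-incubation 37 C; pintool compound addition; 18 h, 37 C; CellTiter-Glo 30 min RT; luminescence read.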
# [14] = qHTS assay for cell viability of the p53RE-bla HCT-116 cell line (AID 743292); further: nearly all actives have a fitted effect of over 55% in size
# In short: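 In this qHTS counter-screen, metabolically competent p53RE-bla HCT-116 cells were counted via their ATP content. Compounds were applied for 16 h at 37 C and luciferase-coupled luminescence was measured.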
# [15] = qHTS profiling of the MIPE4 collection as inhibitors of Plasmodium falciparum (3D7) proliferation (AID 743344; call rule not given here); conditions: P. falciparum 3D7 in erythrocytes, SYBR Green DNA fluorescence, 72 h; at 28.5 µM (top of the series)
# In short: as §1
# [16] = qHTS profiling of the MIPE4 collection as inhibitors of Plasmodium falciparum (DD2) proliferation (AID 743345; call rule not given here); conditions: P. falciparum Dd2 in erythrocytes, SYBR Green DNA, 72 h; at 28.5 µM (top of the series)
# In short: as §1
# [17] = qHTS profiling of the MIPE4 collection as inhibitors of Plasmodium falciparum (DD2) proliferation (Rep 2) (AID 743346; call rule not given here); conditions: P. falciparum Dd2 in erythrocytes, SYBR Green DNA, 72 h; at 28.5 µM (top of the series)
# In short: as §1
# [18] = qHTS profiling of the MIPE4 collection as inhibitors of Plasmodium falciparum (HB3) proliferation (AID 743347; call rule not given here); conditions: P. falciparum HB3 in erythrocytes, SYBR Green DNA, 72 h; at 28.5 µM (top of the series)
# In short: as §1
# T1 sequence (P35557 whole entry, looked up): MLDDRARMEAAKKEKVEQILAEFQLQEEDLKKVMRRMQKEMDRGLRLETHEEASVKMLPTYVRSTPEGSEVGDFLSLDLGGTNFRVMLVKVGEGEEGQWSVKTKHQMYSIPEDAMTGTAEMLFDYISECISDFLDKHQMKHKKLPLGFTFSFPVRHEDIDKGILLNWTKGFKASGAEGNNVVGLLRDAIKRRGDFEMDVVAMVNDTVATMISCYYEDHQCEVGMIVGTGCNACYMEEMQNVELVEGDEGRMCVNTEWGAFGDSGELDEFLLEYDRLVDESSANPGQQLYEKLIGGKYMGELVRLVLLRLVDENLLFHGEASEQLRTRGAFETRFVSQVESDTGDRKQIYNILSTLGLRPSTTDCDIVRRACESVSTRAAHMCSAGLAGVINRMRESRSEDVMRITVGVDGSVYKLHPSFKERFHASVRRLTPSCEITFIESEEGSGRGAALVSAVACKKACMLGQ
# T1 sequence (Q14397 whole entry, looked up): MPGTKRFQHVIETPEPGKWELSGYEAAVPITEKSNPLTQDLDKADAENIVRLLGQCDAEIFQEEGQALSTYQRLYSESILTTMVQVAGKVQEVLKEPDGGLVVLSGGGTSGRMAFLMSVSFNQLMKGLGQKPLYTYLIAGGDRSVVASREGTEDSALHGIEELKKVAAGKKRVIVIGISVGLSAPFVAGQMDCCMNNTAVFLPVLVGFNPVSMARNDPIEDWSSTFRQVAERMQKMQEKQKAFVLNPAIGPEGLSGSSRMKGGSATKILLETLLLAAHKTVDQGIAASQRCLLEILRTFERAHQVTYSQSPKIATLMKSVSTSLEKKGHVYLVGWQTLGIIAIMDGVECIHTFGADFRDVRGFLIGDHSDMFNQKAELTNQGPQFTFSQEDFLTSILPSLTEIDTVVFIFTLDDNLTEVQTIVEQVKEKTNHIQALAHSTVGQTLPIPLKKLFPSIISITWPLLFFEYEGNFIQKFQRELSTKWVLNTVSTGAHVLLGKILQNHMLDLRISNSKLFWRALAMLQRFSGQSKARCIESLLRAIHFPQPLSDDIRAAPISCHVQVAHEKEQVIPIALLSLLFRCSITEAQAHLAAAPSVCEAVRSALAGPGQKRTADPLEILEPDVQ
smiles,measurement,setting,value
Cc1ccc(O)c(N=Nc2ccccc2)n1,outcome,[1],inactive
same,Potency,[2],inactive
same,Potency,[3],inactive
same,Potency,[4],2.51 µM (active)
same,Potency,[5],0.891 µM (active)
C#CC1(O)CC[C@H]2[C@@H]3CCC4=CCCC[C@@H]4[C@H]3CC[C@@]21C (some centres undefined),max response,[4],18.8% (inactive)
same,Potency,[5],inactive
same,Potency,[6],inactive
same,Potency,[7],inactive
Clc1ccccc1-c1nc(-c2ccncc2)no1,max response,[4],20.9% (inactive)
same,Potency,[5],inactive
same,Potency,[6],inactive
same,Potency,[7],inactive
CCCCCCCCCCCCOCCO,Potency,[8],inactive
O=C(O)Cc1ccc2c(c1)C(=O)c1ccccc1CO2,Potency,[8],inactive
Oc1cc(O)cc(/C=C/c2ccc(O)c(O)c2)c1,outcome,[1],inactive
same,Potency,[2],inactive
same,Potency,[3],inactive
same,max response,[4],42.8% (inactive)
same,Potency,[5],7.94 µM (active)
CC(C)NC[C@@H](O)c1ccc(O)c(O)c1,outcome,[1],inactive
same,Potency,[2],inactive
same,Potency,[3],inactive
same,max response,[4],19.2% (inactive)
same,Potency,[5],inactive
CN1CC(=O)N/C1=N/C(=O)Nc1cccc(Cl)c1,outcome,[1],inactive
same,Potency,[2],inactive
same,Potency,[3],inactive
same,max response,[4],11.6% (inactive) and 35.9% (inactive)
same,remaining parasite growth % (stronger effect = lower value),[9],102%
same,"activity, percent of control",[10],106%
same,Potency,[5],11.2 µM (active)
same,Potency,[6],inactive
same,Potency,[7],inactive
same,Potency,[11],inactive
same,outcome,[12],inactive
CN1[C@@H](CC(=O)c2ccccc2)CCC[C@H]1C[C@H](O)c1ccccc1,outcome,[1],inactive
same,Potency,[2],inactive
same,Potency,[3],inactive
same,Potency,[5],inactive
same,Potency,[7],inactive
CCCCCCCCCCCCCCCCCC(=O)O,max response,[4],-10.4% (inactive)
same,max response,[13],-8.42% (inactive) and -6.66% (inactive) and -3.76% (inactive)
same,Potency,[14],inactive
same,Potency,[5],inactive
same,Potency,[6],inactive
same,Potency,[7],inactive
O=C(O)Cc1cccc(-c2cc(CCCCCCc3ccc(O[C@H]4O[C@H](CO)[C@@H](O)[C@H](O)[C@@H]4O)c(-c4cccc(CC(=O)O)c4)c3)ccc2O[C@H]2O[C@H](CO)[C@@H](O)[C@H](O)[C@@H]2O)c1,max response,[4],36.1% (inactive)
same,"activity change, negative = inhibition",[5],14.4% [at 0.568 µM] (inactive)
O=C1NC(=O)/C(=C/c2ccc(-c3ccc(F)cc3O)o2)S1,outcome,[1],inactive
same,Potency,[2],inactive
same,Potency,[3],inactive
same,max response,[4],-4.42% (inactive)
same,Potency,[5],10 µM (active)
Nc1nc2ccc([N+](=O)[O-])cc2s1,max response,[4],8.79% (inactive)
same,max response,[13],6.78% (inactive)
same,Potency,[14],inactive
same,Potency,[5],10 µM (active)
O=C(Nc1cccc(C(=O)Nc2ccc(S(=O)(=O)O)c3cc(S(=O)(=O)O)cc(S(=O)(=O)O)c23)c1)Nc1cccc(C(=O)Nc2ccc(S(=O)(=O)O)c3cc(S(=O)(=O)O)cc(S(=O)(=O)O)c23)c1,Potency,[2],22.4 µM (active)
same,Potency,[3],inactive
same,max response,[4],-0.217% (inactive)
same,"parasite growth, % of DMSO control",[15],84.7%
same,"parasite growth remaining, % of DMSO control (lower = more inhibition)",[16],91.3%
same,"parasite growth, % of control (lower = inhibition)",[17],111%
same,"growth, % of control",[18],83.4%
same,Potency,[5],inactive
c1ccc(CCNc2nc(-c3ccccc3)cs2)cc1,max response,[4],-4.46% (inactive)
same,Potency,[5],inactive
Cc1ccc(O)c(-n2nc3ccccc3n2)c1,max response,[4],-7.72% (inactive)
same,Potency,[5],inactive
same,Potency,[6],inactive
same,Potency,[7],inactive
O=C(Nc1ccc(C(=O)O)c(O)c1)c1ccccc1,max response,[4],3.53% (inactive)
same,Potency,[5],inactive
same,Potency,[6],inactive
same,Potency,[7],inactive
COc1cccc2c1C(=O)c1c(O)c3c(c(O)c1C2=O)C[C@@](O)(C(=O)CO)C[C@@H]3O[C@H]1C[C@H](N)[C@H](O[C@@H]2CCCCO2)[C@H](C)O1,Potency,[8],inactive
same,Potency,[6],3.98 µM (active)
same,Potency,[7],18.3 µM (active)
